Experiments:
Assay in all cases: DAPPL (digital affinity profiling via proximity ligation, sequencing); 10 mM Tris-HCl pH 7.5, 50 mM NaCl, 1 mM DTT, 4% glycerol, room temperature, 30 min; GST-TFs on glutathione beads, 16-mer random dsDNA library, 0.1% formaldehyde crosslink after washing; high values mean tight binding
Conditions in all cases: protein: recombinant; tags: N-terminal GST; dsDNA, one strand shown
FEV = molecular target: T1, FEV (Homo sapiens, UniProt Q99581 1-238)
T1 sequence: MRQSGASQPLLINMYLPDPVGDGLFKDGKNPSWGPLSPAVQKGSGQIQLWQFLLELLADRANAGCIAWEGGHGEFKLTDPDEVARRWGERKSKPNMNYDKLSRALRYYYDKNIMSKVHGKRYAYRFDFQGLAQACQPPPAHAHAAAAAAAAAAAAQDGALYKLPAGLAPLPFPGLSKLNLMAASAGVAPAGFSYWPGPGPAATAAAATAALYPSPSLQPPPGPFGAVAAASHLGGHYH
Outline: (§1)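 Beads coated with glutathione captured GST-fused human transcription factors that had been expressed in yeast, and the factors were then given DNA barcodes and pooled with a tag-only sample. The pools were incubated with 200 nmole of a random double-stranded 16-mer DNA library in Tris/NaCl/DTT/glycerol buffer for 30 min at room temperature, washed, crosslinked with 0.1% formaldehyde and proximity-ligated with BsaI/T4 ligase at 37 °C for 1 h. PCR amplification and Illumina NextSeq500 sequencing came last. Binding signal is each hexamer's read frequency for a factor divided by its frequency for the tag-only sample.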

ETV5 = ETV5 (Homo sapiens, UniProt P41161 1-510)
Outline: as §1

SPIC = molecular target: T2, SPIC (Homo sapiens, UniProt Q8N5J4 1-248)
T2 sequence: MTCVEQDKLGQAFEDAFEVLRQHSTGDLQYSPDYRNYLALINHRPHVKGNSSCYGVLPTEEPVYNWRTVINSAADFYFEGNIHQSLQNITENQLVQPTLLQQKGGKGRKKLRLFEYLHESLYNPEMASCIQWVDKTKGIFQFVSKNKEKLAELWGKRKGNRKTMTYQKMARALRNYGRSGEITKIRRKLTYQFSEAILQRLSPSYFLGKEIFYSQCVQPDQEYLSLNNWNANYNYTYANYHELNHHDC
Outline: as §1

ELF4 = ELF4 (Homo sapiens, UniProt Q99607 1-663)
Outline: as §1

ELK4 = molecular target: T3, ELK4 (Homo sapiens, UniProt P28324-2 1-405)
T3 sequence: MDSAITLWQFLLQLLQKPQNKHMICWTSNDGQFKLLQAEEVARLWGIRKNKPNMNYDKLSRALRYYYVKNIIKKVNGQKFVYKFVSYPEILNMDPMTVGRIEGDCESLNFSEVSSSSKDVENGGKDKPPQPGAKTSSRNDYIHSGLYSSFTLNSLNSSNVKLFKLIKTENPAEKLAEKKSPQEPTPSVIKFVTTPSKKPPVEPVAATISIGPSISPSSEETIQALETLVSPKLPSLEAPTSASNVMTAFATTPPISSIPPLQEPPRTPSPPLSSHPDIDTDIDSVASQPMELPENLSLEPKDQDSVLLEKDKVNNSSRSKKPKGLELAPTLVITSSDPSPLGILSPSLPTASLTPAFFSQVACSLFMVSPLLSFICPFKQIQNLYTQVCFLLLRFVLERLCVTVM
Outline: as §1

ETV2 = molecular target: T4, ETV2 (Homo sapiens, UniProt O00321 1-342)
T4 sequence: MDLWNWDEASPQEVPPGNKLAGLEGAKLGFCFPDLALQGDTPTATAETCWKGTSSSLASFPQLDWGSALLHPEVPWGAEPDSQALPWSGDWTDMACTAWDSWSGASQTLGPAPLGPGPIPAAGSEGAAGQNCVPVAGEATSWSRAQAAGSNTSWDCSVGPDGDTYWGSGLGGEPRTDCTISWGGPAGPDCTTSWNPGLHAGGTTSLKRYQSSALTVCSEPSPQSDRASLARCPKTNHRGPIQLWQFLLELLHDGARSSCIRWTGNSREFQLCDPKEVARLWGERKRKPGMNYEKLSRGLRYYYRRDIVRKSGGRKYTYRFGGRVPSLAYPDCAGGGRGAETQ
Outline: as §1

ELF3 = molecular target: T5, ELF3 (Homo sapiens, UniProt P78545 1-371)
T5 sequence: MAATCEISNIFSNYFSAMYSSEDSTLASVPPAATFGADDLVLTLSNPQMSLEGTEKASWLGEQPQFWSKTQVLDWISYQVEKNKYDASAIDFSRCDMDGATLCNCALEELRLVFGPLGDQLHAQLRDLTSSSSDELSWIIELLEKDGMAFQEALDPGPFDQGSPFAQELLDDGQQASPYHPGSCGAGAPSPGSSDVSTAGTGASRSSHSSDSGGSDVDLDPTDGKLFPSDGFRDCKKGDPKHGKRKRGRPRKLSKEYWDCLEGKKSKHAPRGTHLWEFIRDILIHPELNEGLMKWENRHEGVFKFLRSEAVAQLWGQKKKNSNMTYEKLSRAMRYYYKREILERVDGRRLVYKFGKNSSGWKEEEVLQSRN
Outline: as §1

CRX = CRX (Homo sapiens, UniProt O43186 1-299)
Outline: as §1

ETV1 = ETV1 (Homo sapiens, UniProt P50549 1-477)
Outline: as §1

ERF = molecular target: T6, ERF (Homo sapiens, UniProt P50548 1-548)
T6 sequence: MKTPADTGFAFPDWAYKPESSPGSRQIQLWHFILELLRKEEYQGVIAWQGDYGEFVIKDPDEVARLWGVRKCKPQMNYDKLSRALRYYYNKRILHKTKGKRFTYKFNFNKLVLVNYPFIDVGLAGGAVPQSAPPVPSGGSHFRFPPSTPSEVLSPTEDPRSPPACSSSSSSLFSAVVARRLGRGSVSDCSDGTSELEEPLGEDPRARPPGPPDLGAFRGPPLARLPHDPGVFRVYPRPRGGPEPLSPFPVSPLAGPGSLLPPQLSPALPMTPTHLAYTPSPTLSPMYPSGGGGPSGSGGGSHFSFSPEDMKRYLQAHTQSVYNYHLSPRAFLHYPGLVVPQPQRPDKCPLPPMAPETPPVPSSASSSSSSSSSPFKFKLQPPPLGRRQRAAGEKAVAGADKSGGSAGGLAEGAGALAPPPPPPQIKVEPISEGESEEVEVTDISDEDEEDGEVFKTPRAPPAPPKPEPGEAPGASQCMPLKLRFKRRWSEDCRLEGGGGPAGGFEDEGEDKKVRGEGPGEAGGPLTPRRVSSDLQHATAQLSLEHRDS
Outline: as §1

ETS2 = molecular target: T7, ETS2 (Homo sapiens, UniProt P15036 1-469)
T7 sequence: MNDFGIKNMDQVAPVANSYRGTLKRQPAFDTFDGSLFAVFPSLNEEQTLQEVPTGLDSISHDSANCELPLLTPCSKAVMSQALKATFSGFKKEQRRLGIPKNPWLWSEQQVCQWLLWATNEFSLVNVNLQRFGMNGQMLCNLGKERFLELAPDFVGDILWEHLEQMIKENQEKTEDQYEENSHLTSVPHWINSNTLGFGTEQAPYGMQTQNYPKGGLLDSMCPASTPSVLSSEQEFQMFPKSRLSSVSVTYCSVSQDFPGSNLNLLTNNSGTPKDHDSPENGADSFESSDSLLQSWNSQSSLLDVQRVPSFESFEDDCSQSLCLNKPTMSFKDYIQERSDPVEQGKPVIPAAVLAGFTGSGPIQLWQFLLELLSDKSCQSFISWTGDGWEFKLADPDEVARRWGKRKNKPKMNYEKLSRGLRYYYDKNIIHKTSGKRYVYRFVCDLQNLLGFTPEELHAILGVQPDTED
Outline: as §1

ETV7 = molecular target: T8, ETV7 (Homo sapiens, UniProt Q9Y603 1-341)
T8 sequence: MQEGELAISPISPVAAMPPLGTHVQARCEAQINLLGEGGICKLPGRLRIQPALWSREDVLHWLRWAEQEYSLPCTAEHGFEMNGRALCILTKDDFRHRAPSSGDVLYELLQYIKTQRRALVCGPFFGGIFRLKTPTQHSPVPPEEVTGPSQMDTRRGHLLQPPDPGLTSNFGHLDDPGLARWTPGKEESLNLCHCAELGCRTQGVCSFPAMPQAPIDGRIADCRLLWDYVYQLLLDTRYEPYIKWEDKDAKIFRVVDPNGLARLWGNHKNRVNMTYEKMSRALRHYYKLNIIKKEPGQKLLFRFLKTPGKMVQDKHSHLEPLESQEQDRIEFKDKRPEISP
Outline: as §1

ETV3L = molecular target: T9, ETV3L (Homo sapiens, UniProt Q6ZN32 1-361)
T9 sequence: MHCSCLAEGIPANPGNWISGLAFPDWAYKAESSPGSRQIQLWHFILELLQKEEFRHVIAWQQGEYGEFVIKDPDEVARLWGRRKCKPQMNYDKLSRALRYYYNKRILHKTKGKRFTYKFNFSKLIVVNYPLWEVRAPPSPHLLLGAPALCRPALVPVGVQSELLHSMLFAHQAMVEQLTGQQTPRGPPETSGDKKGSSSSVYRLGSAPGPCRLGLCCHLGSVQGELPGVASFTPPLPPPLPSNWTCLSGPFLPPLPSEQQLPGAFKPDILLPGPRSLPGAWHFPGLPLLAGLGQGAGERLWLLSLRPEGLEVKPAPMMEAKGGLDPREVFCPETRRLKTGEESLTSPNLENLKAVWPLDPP
Outline: as §1

SPDEF = molecular target: T10, SPDEF (Homo sapiens, UniProt O95238 1-335)
T10 sequence: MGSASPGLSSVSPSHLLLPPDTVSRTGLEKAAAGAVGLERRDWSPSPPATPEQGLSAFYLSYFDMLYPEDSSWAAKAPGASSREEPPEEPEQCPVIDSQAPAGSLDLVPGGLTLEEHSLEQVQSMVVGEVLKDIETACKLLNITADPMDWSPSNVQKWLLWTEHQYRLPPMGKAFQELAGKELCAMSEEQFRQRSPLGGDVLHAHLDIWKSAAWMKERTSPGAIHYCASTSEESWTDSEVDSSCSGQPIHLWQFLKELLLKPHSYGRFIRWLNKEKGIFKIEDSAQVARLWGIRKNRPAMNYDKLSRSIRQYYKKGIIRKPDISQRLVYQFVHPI
Outline: as §1

ETV3 = molecular target: T11, ETV3 (Homo sapiens, UniProt P41162-2 1-143)
T11 sequence: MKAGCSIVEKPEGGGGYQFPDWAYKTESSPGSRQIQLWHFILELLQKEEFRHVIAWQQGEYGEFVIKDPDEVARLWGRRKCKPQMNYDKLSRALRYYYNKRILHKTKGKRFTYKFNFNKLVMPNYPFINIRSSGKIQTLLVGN
Outline: as §1

ETV6 = ETV6 (Homo sapiens, UniProt P41212 1-452)
Outline: as §1

ELF5 = molecular target: T12, ELF5 (Homo sapiens, UniProt Q9UKW6-2 1-255)
T12 sequence: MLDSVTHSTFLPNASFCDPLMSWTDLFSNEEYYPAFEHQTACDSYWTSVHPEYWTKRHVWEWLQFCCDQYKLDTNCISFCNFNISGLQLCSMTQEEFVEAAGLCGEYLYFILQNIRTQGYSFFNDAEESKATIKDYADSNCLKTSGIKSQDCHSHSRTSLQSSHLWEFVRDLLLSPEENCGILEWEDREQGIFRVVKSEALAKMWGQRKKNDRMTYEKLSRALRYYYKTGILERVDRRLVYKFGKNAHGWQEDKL
Outline: as §1

Sequence of ETV1 (P50549 whole entry): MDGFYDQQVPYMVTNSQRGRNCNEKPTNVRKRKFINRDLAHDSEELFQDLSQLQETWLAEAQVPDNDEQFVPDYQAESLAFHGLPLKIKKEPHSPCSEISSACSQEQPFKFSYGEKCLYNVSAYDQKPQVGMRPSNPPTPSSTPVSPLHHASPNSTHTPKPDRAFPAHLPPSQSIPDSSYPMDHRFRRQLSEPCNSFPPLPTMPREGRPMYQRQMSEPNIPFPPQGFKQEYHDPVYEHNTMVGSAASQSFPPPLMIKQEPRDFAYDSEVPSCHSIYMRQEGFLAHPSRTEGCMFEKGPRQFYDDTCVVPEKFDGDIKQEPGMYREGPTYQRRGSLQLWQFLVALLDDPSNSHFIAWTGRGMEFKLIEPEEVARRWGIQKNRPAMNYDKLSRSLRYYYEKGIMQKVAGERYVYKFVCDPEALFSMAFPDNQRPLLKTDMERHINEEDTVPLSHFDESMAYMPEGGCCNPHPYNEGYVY
Sequence of ETV5 (P41161 whole entry): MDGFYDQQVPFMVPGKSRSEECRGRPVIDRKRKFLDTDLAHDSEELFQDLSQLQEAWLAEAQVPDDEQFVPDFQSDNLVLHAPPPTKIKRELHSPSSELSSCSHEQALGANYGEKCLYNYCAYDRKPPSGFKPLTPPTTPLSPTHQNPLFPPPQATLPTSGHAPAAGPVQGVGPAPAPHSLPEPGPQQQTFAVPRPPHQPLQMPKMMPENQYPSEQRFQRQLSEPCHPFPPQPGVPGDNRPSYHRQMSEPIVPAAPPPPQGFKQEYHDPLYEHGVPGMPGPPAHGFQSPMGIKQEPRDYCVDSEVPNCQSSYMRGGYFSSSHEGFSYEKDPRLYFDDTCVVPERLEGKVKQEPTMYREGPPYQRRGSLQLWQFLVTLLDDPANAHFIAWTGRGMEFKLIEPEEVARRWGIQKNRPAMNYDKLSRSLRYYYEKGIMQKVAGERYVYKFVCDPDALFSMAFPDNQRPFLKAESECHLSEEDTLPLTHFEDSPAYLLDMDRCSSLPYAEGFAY
Sequence of ELF4 (Q99607 whole entry): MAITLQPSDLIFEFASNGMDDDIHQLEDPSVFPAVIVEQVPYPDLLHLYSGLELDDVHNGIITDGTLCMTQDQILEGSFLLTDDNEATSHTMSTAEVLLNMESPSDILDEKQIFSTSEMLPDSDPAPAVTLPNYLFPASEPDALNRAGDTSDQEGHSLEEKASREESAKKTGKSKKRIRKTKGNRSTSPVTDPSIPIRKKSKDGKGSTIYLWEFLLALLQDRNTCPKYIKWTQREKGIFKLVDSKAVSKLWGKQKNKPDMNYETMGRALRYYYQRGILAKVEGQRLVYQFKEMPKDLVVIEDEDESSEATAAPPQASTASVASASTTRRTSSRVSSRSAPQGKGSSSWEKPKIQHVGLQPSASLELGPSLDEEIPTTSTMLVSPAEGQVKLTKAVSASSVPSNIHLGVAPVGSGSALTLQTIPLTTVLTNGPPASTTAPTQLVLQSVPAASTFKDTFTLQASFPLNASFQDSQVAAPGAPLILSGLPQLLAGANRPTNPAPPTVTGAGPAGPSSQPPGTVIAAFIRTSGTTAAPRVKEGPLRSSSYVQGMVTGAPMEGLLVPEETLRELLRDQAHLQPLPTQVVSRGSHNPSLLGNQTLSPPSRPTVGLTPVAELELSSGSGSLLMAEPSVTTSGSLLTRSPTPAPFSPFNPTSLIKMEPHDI
Sequence of ETV6 (P41212 whole entry): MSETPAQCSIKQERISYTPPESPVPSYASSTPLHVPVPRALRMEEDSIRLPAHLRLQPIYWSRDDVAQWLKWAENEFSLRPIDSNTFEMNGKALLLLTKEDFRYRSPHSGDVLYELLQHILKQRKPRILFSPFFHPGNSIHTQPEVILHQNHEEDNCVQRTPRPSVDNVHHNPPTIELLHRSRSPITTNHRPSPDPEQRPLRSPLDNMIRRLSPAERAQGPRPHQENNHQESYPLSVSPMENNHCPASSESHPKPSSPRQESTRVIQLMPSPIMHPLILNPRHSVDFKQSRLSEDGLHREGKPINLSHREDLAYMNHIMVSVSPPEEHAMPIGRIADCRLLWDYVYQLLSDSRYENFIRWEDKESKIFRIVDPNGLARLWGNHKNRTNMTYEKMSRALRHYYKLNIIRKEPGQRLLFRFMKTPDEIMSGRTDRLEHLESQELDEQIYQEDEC
Sequence of CRX (O43186 whole entry): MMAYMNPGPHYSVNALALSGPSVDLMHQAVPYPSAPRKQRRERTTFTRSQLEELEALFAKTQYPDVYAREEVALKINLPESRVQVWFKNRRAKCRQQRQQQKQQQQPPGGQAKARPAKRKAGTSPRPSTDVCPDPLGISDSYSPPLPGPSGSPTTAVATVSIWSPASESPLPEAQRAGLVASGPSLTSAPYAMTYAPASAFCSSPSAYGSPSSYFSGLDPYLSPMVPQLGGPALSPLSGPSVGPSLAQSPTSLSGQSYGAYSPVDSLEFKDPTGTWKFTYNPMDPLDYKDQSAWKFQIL

| Sequence | binding signal (FEV) | binding signal (ETV5) | binding signal (SPIC) | binding signal (ELF4) | binding signal (ELK4) | binding signal (ETV2) | binding signal (ELF3) | binding signal (CRX) | binding signal (ETV1) | binding signal (ERF) | binding signal (ETS2) | binding signal (ETV7) | binding signal (ETV3L) | binding signal (SPDEF) | binding signal (ETV3) | binding signal (ETV6) | binding signal (ELF5) |
| --- | --- | --- | --- | --- | --- | --- | --- | --- | --- | --- | --- | --- | --- | --- | --- | --- | --- |
| GGCTTG | 1.01 fold enrichment (6-mer frequency, TF over GST control) | 1.01 fold enrichment (6-mer frequency, TF over GST control) | 1.12 fold enrichment (6-mer frequency, TF over GST control) | 1.07 fold enrichment (6-mer frequency, TF over GST control) | 1.12 fold enrichment (6-mer frequency, TF over GST control) | 1.01 fold enrichment (6-mer frequency, TF over GST control) | 1.11 fold enrichment (6-mer frequency, TF over GST control) | 1.06 fold enrichment (6-mer frequency, TF over GST control) | 1.08 fold enrichment (6-mer frequency, TF over GST control) | 1.01 fold enrichment (6-mer frequency, TF over GST control) | 1.06 fold enrichment (6-mer frequency, TF over GST control) | 1.14 fold enrichment (6-mer frequency, TF over GST control) | – | – | – | – | – |
| TTGGGC | 1.13 fold enrichment (6-mer frequency, TF over GST control) | 1.12 fold enrichment (6-mer frequency, TF over GST control) | 1.07 fold enrichment (6-mer frequency, TF over GST control) | 1.1 fold enrichment (6-mer frequency, TF over GST control) | 1.05 fold enrichment (6-mer frequency, TF over GST control) | 1.15 fold enrichment (6-mer frequency, TF over GST control) | 1.18 fold enrichment (6-mer frequency, TF over GST control) | 1.03 fold enrichment (6-mer frequency, TF over GST control) | 1.13 fold enrichment (6-mer frequency, TF over GST control) | 1.12 fold enrichment (6-mer frequency, TF over GST control) | 1.12 fold enrichment (6-mer frequency, TF over GST control) | 1.09 fold enrichment (6-mer frequency, TF over GST control) | 1.22 fold enrichment (6-mer frequency, TF over GST control) | 1 fold enrichment (6-mer frequency, TF over GST control) | 1.04 fold enrichment (6-mer frequency, TF over GST control) | 1.11 fold enrichment (6-mer frequency, TF over GST control) | – |
| GCACCC | 1.12 fold enrichment (6-mer frequency, TF over GST control) | 1.11 fold enrichment (6-mer frequency, TF over GST control) | 1.3 fold enrichment (6-mer frequency, TF over GST control) | 1.22 fold enrichment (6-mer frequency, TF over GST control) | 1.33 fold enrichment (6-mer frequency, TF over GST control) | 1.28 fold enrichment (6-mer frequency, TF over GST control) | 1.25 fold enrichment (6-mer frequency, TF over GST control) | – | 1.15 fold enrichment (6-mer frequency, TF over GST control) | 1.21 fold enrichment (6-mer frequency, TF over GST control) | 1.16 fold enrichment (6-mer frequency, TF over GST control) | 1.12 fold enrichment (6-mer frequency, TF over GST control) | 1.23 fold enrichment (6-mer frequency, TF over GST control) | 1.17 fold enrichment (6-mer frequency, TF over GST control) | 1.24 fold enrichment (6-mer frequency, TF over GST control) | 1.09 fold enrichment (6-mer frequency, TF over GST control) | 1.17 fold enrichment (6-mer frequency, TF over GST control) |
